Data on 7 compounds can be found in PubChem BioAssay.

The structures appear in SMILES notation. The source made the active and inactive calls. Unless noted, how the calls were made is not given here.

Assay [1] in a line: resazurin metabolic signal in HepG2 cells – cell-based, resazurin fluorescence, 24 h, PK04 Diversity Set, profiling panel (AID 1172). The conditions noted are these: HepG2 viability, higher = more signal.
A short description of assay [2]: budding yeast growth changes without added modifier – OD600, strain BY4716, 24 h, basal condition, primary screen (AID 1173). The conditions noted are these: S. cerevisiae BY4716 growth, OD600, 24 h; higher = more signal, called active from +8 up or from −8 down.
The nature of assay [3]: viability profiling in MM1S myeloma cells – cell-based, resazurin fluorescence, basal, 24 h, PK04 Diversity Set, profiling panel (AID 1174).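 Further: MM1S multiple myeloma cell line.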 The conditions noted are these: higher = more signal, called active from +8 up or from −8 down. A general note: Alamar Blue is a resazurin reagent that responds to reducing activity.
The target of assay [4] is Dihydroorotate dehydrogenase (quinone), mitochondrial (Plasmodium falciparum (isolate 3D7)) (UniProt Q08210). Briefly: inhibition of P. falciparum DHODH – biochemical, C-terminal His tag, absorbance 600 nm, primary screen (AID 1175).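 Further: recombinant parasite enzyme with a five histidine tag at its C terminus.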 Conditions: PfDHODH enzyme, DCIP absorbance 600 nm; higher = more signal, called active from +8 up or from −8 down.
Dihydroorotate dehydrogenase (quinone), mitochondrial (Plasmodium falciparum (isolate 3D7)), sequence (Q08210 whole entry, looked up): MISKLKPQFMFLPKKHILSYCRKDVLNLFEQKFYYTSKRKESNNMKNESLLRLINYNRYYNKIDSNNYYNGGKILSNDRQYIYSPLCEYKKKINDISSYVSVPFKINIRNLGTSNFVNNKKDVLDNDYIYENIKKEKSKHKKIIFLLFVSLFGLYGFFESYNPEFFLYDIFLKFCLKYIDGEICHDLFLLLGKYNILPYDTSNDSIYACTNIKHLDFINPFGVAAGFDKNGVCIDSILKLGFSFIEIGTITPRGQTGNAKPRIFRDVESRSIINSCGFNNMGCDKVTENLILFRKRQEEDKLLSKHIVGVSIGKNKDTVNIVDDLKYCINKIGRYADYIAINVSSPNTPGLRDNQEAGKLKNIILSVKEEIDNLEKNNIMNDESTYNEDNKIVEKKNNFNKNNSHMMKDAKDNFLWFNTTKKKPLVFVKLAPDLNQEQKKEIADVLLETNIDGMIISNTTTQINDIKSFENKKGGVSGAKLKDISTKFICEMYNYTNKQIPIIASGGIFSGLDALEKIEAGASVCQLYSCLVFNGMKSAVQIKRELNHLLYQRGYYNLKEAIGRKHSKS
Assay [5] in a line: inhibition of PAO1 biofilm formation – strain PAO1, LB-PBS medium, absorbance 600 nm, primary screen (AID 1176). Conditions: P. aeruginosa PAO1 growth/biofilm, A600, 12 h; higher = more signal.
Assay [6] is described as follows: growth modulation of vineyard yeast isolate – strain RM11-1a, OD600, basal, 24 h, primary screen (AID 1177).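 Further: cultures grown under basal conditions with no added stressor.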 Conditions: S. cerevisiae RM11-1a growth, OD600, 24 h; higher = more signal, called active from +8 up or from −8 down.
A short description of assay [7]: growth of efflux-deficient E. coli DRC39 – strain DRC39, OD650, 24 h, E. coli filamentation inducers, primary screen (AID 1178).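 Further: growth measured as culture turbidity by optical density at 650 nm.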 The conditions noted are these: E. coli DRC39 acrAB, higher = more signal, called active from +8 up or from −8 down.
The nature of assay [8]: growth of efflux-deficient E. coli DRC39 – strain DRC39, OD650, 48 h, E. coli filamentation inducers, primary screen (AID 1179).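 Further: screen aims at cell division blockers that make cells filament.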 Conditions: E. coli DRC39 delta-acrAB growth, higher = more signal, called active from +8 up or from −8 down.
A short description of assay [9]: viability profiling in RPMI8226 myeloma cells – cell-based, resazurin fluorescence, basal, 24 h, PK04 Diversity Set, profiling panel (AID 1180).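 Further: RPMI8826 multiple myeloma cell line at 5000 cells per well.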 The conditions noted are these: higher = more signal.
For assay [10], the target named is E3 ubiquitin-protein ligase XIAP (Homo sapiens) (UniProt P98170). Put plainly: small molecules binding XIAP protein – biophysical, small-molecule microarray, fluorescence 635 nm, primary screen (AID 1181).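 Further: score merges 667 nm emission and signal to noise over triplicate slides.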 The conditions noted are these: higher = more signal.
E3 ubiquitin-protein ligase XIAP (Homo sapiens), sequence (P98170 whole entry, looked up, the tested form may be a part): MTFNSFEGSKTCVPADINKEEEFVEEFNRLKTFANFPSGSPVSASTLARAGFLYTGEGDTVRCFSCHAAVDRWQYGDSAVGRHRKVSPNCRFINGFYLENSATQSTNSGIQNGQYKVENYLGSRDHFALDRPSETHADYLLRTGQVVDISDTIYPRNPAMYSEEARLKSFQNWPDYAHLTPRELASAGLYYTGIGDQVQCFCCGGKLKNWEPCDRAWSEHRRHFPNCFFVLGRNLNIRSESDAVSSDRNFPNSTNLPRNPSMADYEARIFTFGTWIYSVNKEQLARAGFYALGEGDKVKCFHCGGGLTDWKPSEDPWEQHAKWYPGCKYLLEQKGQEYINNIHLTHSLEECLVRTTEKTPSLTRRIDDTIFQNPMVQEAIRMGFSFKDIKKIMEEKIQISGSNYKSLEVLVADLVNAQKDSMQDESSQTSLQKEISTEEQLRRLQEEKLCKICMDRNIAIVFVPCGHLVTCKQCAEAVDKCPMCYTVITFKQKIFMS
Assay [11] has as its system XIP peptide (Xip251-270) binding. Put plainly: XIP fragment 251-270 binding compounds – biochemical, small-molecule microarray, fluorescence 635/667 nm, 0.1 µg/mL protein, primary screen (AID 1182). Conditions: fluorescent protein binding, 635 nm, higher = more signal, called active from +8 up or from −8 down.
The test system of the next assay is XIP peptide (Xip251-270). Briefly: compounds binding XIP fragment 251-270 – biochemical, small-molecule microarray, fluorescence 635/667 nm, 0.5 µg/mL protein, primary screen (AID 1183). Conditions: fluorescence 635 nm, higher = more signal.
Assay [12] can be described thus: blood-stage malaria parasite viability loss – strain 3D7, DAPI fluorescence, 100 nL, primary screen (AID 1184).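 Further: parasites grown inside human red blood cells in medium with human serum.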 The conditions noted are these: P. falciparum 3D7 growth, 3 d, higher = more signal.
Assay [13] addresses Homeobox protein Hox-A13 (Mus musculus) (UniProt Q62424). Put plainly: disruptors of Hoxa13 oligonucleotide interaction – biochemical, fluorescence polarization, labeled oligonucleotide, primary screen (AID 1185). The conditions noted are these: Hoxa13:DNA binding, 15 min, higher = more signal, called active from +8 up or from −8 down. For orientation: Polarisation of emitted light reports the rotation of a fluorescent probe.

A short description of assay [14]: blockers of DNA damage checkpoint Chk1 activation – imaging, HeLa, hydroxyurea, phospho-Chk1 antibody, percent positive cells, primary screen (AID 1186). Conditions: hydroxyurea-induced phospho-Chk1 immunofluorescence imaging, higher = more signal.
Assay [15] in a line: blockers of DNA damage checkpoint Chk1 activation – imaging, HeLa, hydroxyurea, phospho-Chk1 nuclear intensity, primary screen (AID 1187). Conditions: hydroxyurea-induced phospho-Chk1 immunofluorescence imaging, higher = more signal.

Homeobox protein Hox-A13 (Mus musculus), sequence (Q62424 whole entry, looked up): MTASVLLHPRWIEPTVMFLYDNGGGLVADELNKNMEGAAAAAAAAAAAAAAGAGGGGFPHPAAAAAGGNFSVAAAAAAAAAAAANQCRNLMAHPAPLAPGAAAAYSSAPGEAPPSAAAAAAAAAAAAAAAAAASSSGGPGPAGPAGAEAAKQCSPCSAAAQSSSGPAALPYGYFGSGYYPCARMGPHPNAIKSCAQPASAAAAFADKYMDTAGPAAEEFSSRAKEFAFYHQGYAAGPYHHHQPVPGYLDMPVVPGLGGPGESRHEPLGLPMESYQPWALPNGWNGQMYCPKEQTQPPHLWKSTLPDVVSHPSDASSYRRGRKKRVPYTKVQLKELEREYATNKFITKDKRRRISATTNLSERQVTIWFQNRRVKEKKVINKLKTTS

For `NCCCCCCNC(=O)[C@@H]1C[C@@H]2C(=O)N3CCC[C@H]3C(=O)N2[C@@H]1c1ccc(O)cc1`, the z-score in [1] is -0.0529; in assay [2], -0.547 (inactive); in assay [3] it was -0.233 (inactive); in assay [5], -0.282 (inactive); in [6], -0.407 (inactive); in [7], -0.188 (inactive). For the same compound, the z-score in assay [8] is -0.196 (inactive); in assay [9] it was -0.134; in assay [12], 1.42; in assay [13] it was -2.07 (inactive); in [14], 0.683 (inactive); in assay [15], 0.289 (inactive). In addition, the composite z-score in assay [4] is -1.18 (inactive); in assay [10], -0.209; in assay [11], -0.386 (inactive); in the assay on XIP peptide (Xip251-270), 0.664.
Consider `[N-]=[N+]=NCc1ccccc1C[C@@]1(C(=O)NCCN2CCOCC2)N=C(c2ccc(OCCCO)cc2)O[C@@H]1c1ccccc1N=[N+]=[N-]`, for which the z-score in assay [1] was -0.61; in assay [2], -1.22 (inactive); in assay [3], -0.37 (inactive); in assay [5], 0.124 (inactive); in assay [6] it was -0.304 (inactive); in assay [7], 0.647 (inactive). Further, the z-score is -0.456 (inactive) in assay [8]; -0.0843 in assay [9]; -2.75 in [12]; -2.44 (inactive) in assay [13]; -0.402 (inactive) in assay [14]; -0.753 (inactive) in [15]. Also, the composite z-score in assay [4] is 0.699 (inactive); in [10] it was 0.318; in [11] it was 1.51 (inactive); with XIP peptide (Xip251-270) it was 0.767.
For the compound `CC(C)(C)OC(=O)CC[C@]1(C(=O)O)N=C(c2ccc(OCCCO)cc2)O[C@H]1c1ccccc1CN=[N+]=[N-]`, the z-score in assay [1] is 0.706; in assay [2], -0.0245 (inactive); in [3] it was 0.444 (inactive); in [5], -0.788 (inactive); in assay [6] it was -0.165 (inactive); in [7], 0.184 (inactive). Moreover, the z-score is 1.25 (inactive) in [8]; 0.925 in [9]; -0.711 in assay [12]; -4 (inactive) in [13]; -0.287 (inactive) in assay [14]; -0.499 (inactive) in [15]. Further, the composite z-score in assay [4] was 0.209 (inactive); in assay [10] it was -0.204; in [11] it was 0.109 (inactive); in the assay with XIP peptide (Xip251-270), 0.405.
Consider `[N-]=[N+]=NCc1ccccc1[C@H]1OC(c2ccc(OCCCO)cc2)=N[C@@]1(CCS(=O)(=O)c1ccccc1)C(N)=O`, for which the z-score in assay [1] was 0.437; in assay [2] it was -0.258 (inactive); in [3], 0.284 (inactive); in assay [5], 0.274 (inactive); in assay [6], -0.296 (inactive); in assay [7], 0.0575 (inactive). For the same compound, the z-score in assay [8] was -0.702 (inactive); in assay [9] it was -0.134; in assay [12], -1.09; in assay [13], -3.46 (inactive); in assay [14], 0.163 (inactive); in assay [15], 0.0372 (inactive). The composite z-score in assay [4] was -0.136 (inactive); in [10] it was 0.182; in assay [11], 1 (inactive); with XIP peptide (Xip251-270) it was 0.558.
As to `CN1C(=O)C2C=CC(C(O)c3c(F)cccc3Cl)N(Nc3ccccc3)C2C1=O` (configuration not stated), the z-score in assay [1] is -0.203; in [2], -1.03 (inactive); in assay [3] it was -0.682 (inactive); in [5] it was 0.627 (inactive); in [6], -0.284 (inactive); in [7], -1.11 (inactive). Further, the z-score in assay [8] was -0.618 (inactive); in [9] it was -0.679; in [12] it was 1.04; in assay [13], -3.42 (inactive); in [14], 0.563 (inactive); in assay [15] it was 0.463 (inactive). For the same compound, the composite z-score in assay [4] is 0.061 (inactive); in assay [10] it was 0.0651; in assay [11] it was -0.108 (inactive); in the assay with XIP peptide (Xip251-270), 0.324.
Take `C=C(COC)/C(=C/C[C@@H](OC(=O)c1ccncc1)c1cccc(OCCO)c1)c1cnc2ccccc2c1`: the z-score in assay [1] was -0.464; in [2], -17.3 (active); in assay [3] it was -0.835 (inactive); in assay [5], 1.17 (inactive); in assay [6], -5.29 (inactive); in assay [7], -0.451 (inactive). Further, the z-score in assay [8] is -0.318 (inactive); in assay [9], -0.526; in assay [12], -2.79; in assay [13] it was -5.6 (inactive); in assay [14] it was 0.594 (inactive); in assay [15], 0.376 (inactive). The composite z-score was -6.7 (inactive) in assay [4], 0.594 in assay [10], 0.482 (inactive) in assay [11] and 0.763 with XIP peptide (Xip251-270).
For the compound `COC(=O)[C@@]1(Cc2ccc(F)cc2)[C@H]2c3cc(C(=O)N4CCCC4)n(CCc4c[nH]c5ccc(OC)cc45)c3C[C@H]2CN1C(=O)c1ccccc1`, the z-score in assay [1] is -0.946; in assay [2] it was 0.813 (inactive); in [3] it was -2.53 (inactive); in assay [5], 3.29 (inactive); in [6], 0.622 (inactive); in assay [7], -0.137 (inactive). Further, the z-score in assay [8] was -0.72 (inactive); in [9] it was -3.36; in assay [12], -1.74; in assay [13], -3.53 (inactive); in assay [14], -0.371 (inactive); in assay [15], -0.199 (inactive). For the same compound, the composite z-score is -3.91 (inactive) in [4], 0.498 in assay [10], 0.804 (inactive) in assay [11] and 0.727 in the assay with XIP peptide (Xip251-270).
